Data taken from paper PMC13494018.

B1: d1r6_design_ppi_106_dldesign_0_cycle0_af2pred (protein)
chain: AAISRAMYHHALGLADAANREAHLAAAAALRAALSPEDAARAEAQIAKIEAAAAANQAAAAAARAARAAAA
B2: d1r6_design_ppi_106_dldesign_0_cycle1_af2pred (protein)
chain: DLISKAVYYYALGIADPANAAEYKAKAQAEIDKLSPEEAAKAKAELEKVTKSQEELAAKSAERAAARAAAA
B3: d1r6_design_ppi_265_dldesign_0_cycle1_af2pred (protein)
chain: AAAQARALGAVAKQAVLDGKFDEAKQLIEGLVNLAQADPAAAPQAAKEMKEIAKAAEEKAKADPANAAKYKALAKVAAAAAKEAEKAA
B4: d1r6_design_ppi_480_dldesign_0_cycle1_af2pred (protein)
chain: AAETQQAADIIIANAEHAKRLAKENPEAGEKLVEVLEESAKWVEAKDPEAGAKAKKAVEEAKKVAEAVKAAREAAKALA
B5: d1r6_design_ppi_647_dldesign_0_cycle0_af2pred (protein)
chain: SKAELLAYKALAAAAKNALEQVKTGEEAEKAVESLKKMAEALGDEETAKLAEEALKAIKKSKEEGEKKLEEAKKYAEKKAKEAA
B6: d1r6_design_ppi_612_dldesign_0_cycle1_af2pred (protein)
chain: GAALEEQAKKIAEEAIEKIKKGAETGSLSPEEILALASKTVAQLSAIAIASKGGVAAGAGAVEVQKVAAEAL
B7: d1r6_design_ppi_166_dldesign_0_cycle0_af2pred (protein)
chain: SAVAADGAAALAVAADLMAAGKEYAAAGDLANAARAYQSARALAATMAAAAAAAGDAATAAALAAAAAAAAAAEAEVKA
B8: d1r6_design_ppi_81_dldesign_0_cycle1_af2pred (protein)
chain: AATQQILITAAVMLEERLDELGRAAEVAAMALLYGAAFGSLEKAREKLEELAATLSAEEAARARATFDEAVAAAQAAA
B9: d1r6_design_ppi_17_dldesign_0_cycle0_af2pred (protein)
chain: MDFAASAQAAQRDAERLAERGIASGDAADLRRATEAVEQLLEIVQGLAAQGAAEAGEQLQAAVERTRAALERTRAAAAAAEAAAA
B10: d1r6_design_ppi_906_dldesign_0_cycle0_af2pred (protein)
chain: AAAAQAEVTIKMGEAVIKQGEEWIEHPEYAEHAAKLLEAVADIAKATAKAAAAADAELAKKVEETRKKLEEVREKAKAVAEA
B11: d1r6_design_ppi_905_dldesign_0_cycle0_af2pred (protein)
chain: AAVEAAQEEALRALEEARALAREVLAADPERAARVAARIEEAAELVRDGEKINEGLALLVELAAESPAEVKPALMRAAALAGRAYVLR
B12: d1r6_design_ppi_754_dldesign_0_cycle1_af2pred (protein)
chain: GKEEELLKKAKEYFEEAEKYIKELEEVAAKAGPAAKGLVTFTKNYFERLKAKAEKATPEEALKLAKEAYDFAKDALEAAKTTLAALE
B13: d1r6_design_ppi_725_dldesign_0_cycle0_af2pred (protein)
chain: AELAATHMAGVEALNRARAAAVALVALDPARGAAWLAEADELGRRLNEAAADASRAEELKRITEELEKLAERIAAERDAAAA
B14: d1r6_design_ppi_780_dldesign_0_cycle1_af2pred (protein)
chain: NAAATRAFSLAVARQAEETAKQVAGVDPELAKKLKELAKEVRKLAADPATHLQAVEATIEALKAIGEANKKLA
B15: d1r6_design_ppi_2_dldesign_0_cycle1_af2pred (protein)
chain: EQYFTDRDIAAAEAAAAKYAALAADPEARAYAARFREAAALIRDPATRAEGIDLLAATEAAAAAHAKALAA
B16: d1r6_design_ppi_671_dldesign_0_cycle1_af2pred (protein)
chain: AVEEALKKAEEAAKELEKVAKELGDKEAKEKAKQVKSLIEFAKVAAEAGDEKTALHAAKQAKELAEKALKEAKAKLEAKKAEEEKLKK
B17: d1r7_design_ppi_3_dldesign_0_cycle1_af2pred (protein)
chain: AAEAAALYEATRAAAEALARVDPALAAEAARLRGQALRYYSLTFVDPAAGRAGVAAVLAEAKRLLAAARARA
B18: d1r6_design_ppi_627_dldesign_0_cycle1_af2pred (protein)
chain: DEVQREIRERVERGRETAKRAAQHPATAPIAAAIRATAERAEAASSDPERALNYAQMTDVAIANGELALAQVAA
B19: d1r6_design_ppi_250_dldesign_0_cycle0_af2pred (protein)
chain: SAALAAARGAILQAALSLGVERAREAFARVEASDPAEAAALAEALAAEAAARDPAIGARAAAGAAALRAA

Molecular target: CD276, Q5ZPR3
Sequence (Q5ZPR3 whole entry): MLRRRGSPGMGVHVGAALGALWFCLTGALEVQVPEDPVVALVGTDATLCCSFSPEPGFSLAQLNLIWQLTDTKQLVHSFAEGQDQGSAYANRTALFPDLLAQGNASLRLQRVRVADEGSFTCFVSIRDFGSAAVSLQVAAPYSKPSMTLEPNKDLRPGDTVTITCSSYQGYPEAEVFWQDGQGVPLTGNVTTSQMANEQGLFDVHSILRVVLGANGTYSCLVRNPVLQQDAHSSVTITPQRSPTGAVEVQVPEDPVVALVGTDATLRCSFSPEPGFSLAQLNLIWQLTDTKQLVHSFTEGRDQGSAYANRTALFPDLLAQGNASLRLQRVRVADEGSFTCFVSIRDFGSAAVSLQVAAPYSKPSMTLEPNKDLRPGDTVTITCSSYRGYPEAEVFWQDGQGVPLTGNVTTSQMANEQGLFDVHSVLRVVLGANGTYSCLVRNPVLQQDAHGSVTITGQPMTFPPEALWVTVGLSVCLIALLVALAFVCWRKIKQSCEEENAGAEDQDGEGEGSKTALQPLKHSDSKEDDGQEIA

Binding in a display sort, inactive:
B1 not found, B2 not found, B3 not found, B4 not found, B5 not found, B6 not found, B7 not found, B8 not found, B9 not found, B10 not found, B11 not found, B12 not found, B13 not found, B14 not found, B15 not found, B16 not found, B17 not found, B18 not found, B19 not found
